An excerpt weighted towards active compounds, which were near 0.35% of everything screened.
KinaseGlo FLuc – counter-screen: inhibitors of Kinase-Glo firefly luciferase; Q27757; Kinase-Glo luciferase, ATP luminescence, 8 min; Potency, µM (series often up to 38.3 µM), hits mostly inhibitors; hit rate 0.28% among 200,000; AID 1379; further: nearly all actives have a fitted effect of over 60% in size
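Luminescence was the read-out, taken after 8-minute incubation at ambient temperature. Luciferase turned over luciferin with 10 uM ATP in imidazole pH 7.2 buffer containing KCl, MgCl2, Tween 20 and BSA.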
TRPV1 agonist – human TRPV1 agonism; hit rate 0.19% among 320,000; activation, % at 8.33 µM; TRPV1-expressing cells, Fluo-8 calcium influx, agonist mode; in the data active means activation above about 80%; inconclusive means between about 30% and that limit
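TRPV1-expressing cells were cultured overnight at 35.5C and loaded with Fluo-8 calcium dye for 40 to 90 min at room temperature. After a 10 s baseline, compound was added and calcium influx was read kinetically for 3 min (ex 480/em 520 nm).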
TCR act – T cell receptor activation. primary human leukocytes, anti-CD3, IL-2 HTRF, 48 h. Potency, µM (doses to about 9.22 µM), actives largely listed as activators. AID 504894. 330,000 tested, under 10 active
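Using a-CD3 beads without co-stimulation, primary human leukocytes were exposed to compounds for 48 hr. An HTRF IL-2 kit measured the cytokine, with europium-to-d2 energy transfer producing emission at 665nm upon 320nm excitation.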
TRPV1 PAM – human TRPV1 potentiation; Q8NER1; TRPV1-expressing cells, Fluo-8 calcium influx, capsaicin EC20 potentiation; potentiation, % at 8.33 µM; hit rate 0.02% among 320,000; in the data active means potentiation above about 80%; inconclusive means between about 30% and that limit
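Cells expressing TRPV1 were dye-loaded with Fluo-8 and read kinetically: 10 s baseline, 3 min after compound (agonist portion), then 2 min after EC20 capsaicin (allosteric enhancer portion). Calcium-bound dye fluorescence at 480/520 nm.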
MBNL1-CUG inh – MBNL1-poly(CUG) RNA binding inhibition | Q9NR56 | TR-FRET MBNL1-His/biotin-(CUG)12 binding, 665/545 ratio | Potency, µM (series often up to 57.5 µM), actives largely listed as inhibitors | hit rate 0.036% among 280,000; active means well fitted inhibition curve with a large enough effect in the signal ratio, with a control signal flat, not every such curve was filed as active; inconclusive means small, poorly fitted or top-dose-only effect, or effect the other way, or a change in a side signal; inactive means no such curve, though single readings can be large or run the other way; the % refers to the signal ratio
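Compounds (final 92 nM to 58 uM) are added to His-tagged MBNL1 and biotin-(CUG)12, then terbium anti-His antibody and streptavidin-XL665 (5 nM final). After 60 min at room temperature, the 665/545 nm ratio is read.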
CBFb RUNX1 block – CBF-beta/RUNX1 interaction disruption; AID 1477; Q01196+Q13951; AlphaScreen CBFb-His/RUNX1-biotin binding, biochemical; Potency, µM (titrated, usually from 59.8 µM), most hits filed as inhibitors; 230,000 tested, under 10 active
Target sequence (Q01196 whole entry, looked up): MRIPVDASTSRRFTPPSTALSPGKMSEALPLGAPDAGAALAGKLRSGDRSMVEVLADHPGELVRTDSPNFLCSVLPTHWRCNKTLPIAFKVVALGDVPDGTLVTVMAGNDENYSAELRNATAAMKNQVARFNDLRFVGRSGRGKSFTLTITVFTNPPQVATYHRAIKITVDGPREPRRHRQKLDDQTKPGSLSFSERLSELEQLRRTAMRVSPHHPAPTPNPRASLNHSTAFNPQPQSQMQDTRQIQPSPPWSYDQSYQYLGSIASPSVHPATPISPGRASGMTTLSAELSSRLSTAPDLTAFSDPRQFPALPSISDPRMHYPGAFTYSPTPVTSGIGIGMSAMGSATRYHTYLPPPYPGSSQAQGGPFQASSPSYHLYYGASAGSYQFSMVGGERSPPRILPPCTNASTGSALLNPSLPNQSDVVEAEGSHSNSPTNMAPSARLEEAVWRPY
Target sequence (Q13951 whole entry, looked up): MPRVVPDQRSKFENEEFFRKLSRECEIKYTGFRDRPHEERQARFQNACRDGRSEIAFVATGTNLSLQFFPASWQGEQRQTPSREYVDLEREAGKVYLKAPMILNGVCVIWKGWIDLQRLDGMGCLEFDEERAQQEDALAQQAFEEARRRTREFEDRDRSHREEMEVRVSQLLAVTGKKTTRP
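CBFb-His/RUNX1-biotin, 30 nM each, preincubated 20 min RT; compound 15 min RT; Ni + streptavidin beads 50 ng each, 90 min RT; AlphaScreen read.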
MBNL1-CUG FRET – blocks human MBNL1 binding to CUG repeat RNA, TR-FRET validation; shares compounds with MBNL1-CUG inh; TR-FRET MBNL1-His / biotin-(CUG)12 binding, 60 min; Potency, µM (top dose mostly 57.6 µM), hits mostly inhibitors; hit rate 50% among 140; AID 493199
MBNL1-CUG Alpha – confirmation of MBNL1-(CUG)12 RNA binding inhibitors, orthogonal format; shares compounds with MBNL1-CUG inh; AlphaScreen MBNL1-His / biotin-(CUG)12 binding; Potency, µM (highest dose often 57.7 µM), most hits filed as inhibitors; hit rate 30% among 140
MBNL1 HTRF CS – hit in HTRF counterscreen for MBNL1-poly(CUG) binding inhibitors | shares compounds with MBNL1-CUG inh | His-Menin/biotin-MLL peptide TR-FRET counterscreen | Potency, µM (titrated, usually from 57.6 µM), usual class: inhibitors | hit rate 20% among 120 | AID 651843
Numbers stand for hits; – = inactive; ? = inconclusive; · = no result shown; ! = a repeat was not active; [ ] = remark or other dose. Unless noted, the call rests on the fitted dose curve; in most records, active means well fitted curve in the direction sought with a large enough effect; inconclusive means small, poorly fitted or top-dose-only effect, or another doubt; inactive means no such curve, though single readings can be large; an effect the other way counts as inactive or inconclusive.

SMILES | KinaseGlo FLuc | TRPV1 agonist | TCR act | TRPV1 PAM | MBNL1-CUG inh | CBFb RUNX1 block | MBNL1-CUG FRET | MBNL1-CUG Alpha | MBNL1 HTRF CS
O=C(N/N=C/c1ccc(-c2ccccc2Cl)o1)c1ccccc1 | – | ? | – | – | – | – | · | · | ·
C[C@@H]1O[C@@H](OC[C@H]2O[C@@H](Oc3c(-c4ccc(O)c(O)c4)oc4cc(O)cc(O)c4c3=O)[C@H](O)[C@@H](O)[C@@H]2O)[C@H](O)[C@H](O)[C@H]1O | · | – | – | – | ? | – | ? | ? | –
O=C(Nc1ccc(C(F)(F)F)cn1)Nc1cccs1 | · | – | – | – | – | – | · | · | ·
COc1ccccc1NC(=O)Nc1ccnn1Cc1cccs1 | – | – | – | – | 3.98µM | – | 1.3µM | 0.651µM | 10.3µM
CN(C)CCNC(=O)c1ccc(Cc2nc3ccccc3[nH]2)cc1 | – | · | · | · | · | · | · | · | ·
COc1ccc(COC(=O)N/N=C2/C[C@@H](O)[C@@H](O)[C@@H]3[C@@H]4C(=O)N(C5CCCCC5)C(=O)[C@H]4CC[C@@H]23)cc1 | · | · | · | · | · | –[13.1 µM] | · | · | ·
COc1ccc(CCNC(=O)C2CC(=O)N(c3ccccc3)C2)cc1OC (stereo not given) | – | – | – | – | – | – | – | – | –
O=S(=O)(Nc1cc(Br)cc2cccnc12)c1ccccc1 | · | – | · | – | · | · | · | · | ·
C/C(CC/C(C)=N/O)=N/O | –[7.66 µM] | · | · | · | · | · | · | · | ·
NC1=N[C@H](c2ccc(Cl)cc2)N(c2ccc(S(N)(=O)=O)cc2)C(N)=N1 | –[7.66 µM] | · | · | · | · | · | · | · | ·
CC(=O)c1ccc(NC(=O)Nc2cccnc2)cc1 | · | – | – | – | 28.2µM | · | 20.6µM | – | 29.1µM
CCS(=O)(=O)Nc1cc(OC)c(OC)cc1Cc1nccc2cc(OC)c(OC)cc12 | · | – | – | – | – | – | · | · | ·
COC(=O)c1ccc(=O)c2nc3/c(=C/O)c(O)cc(=O)c3[nH]c12 | · | – | – | – | ? | · | 0.259µM | 0.291µM | –
CCn1c(SCC(=O)Nc2nc(C)c(C)s2)nnc1-c1cccs1 | – | – | – | – | 39.8µM | – | – | – | –
CC[C@H]1CN(C)[C@H]2Cc3c([nH]c4ccccc34)C(=O)C[C@H]1[C@H]2C(=O)OC | –[7.66 µM] | · | · | · | · | · | · | · | ·
Cc1cc(C=C2C(=O)c3ccccc3C2=O)c(C)n1-c1ccccc1 | ? | – | – | – | – | – | · | · | ·
O=C(NCCCN1CCOCC1)c1ccc(-n2c(=O)c(=O)[nH]c3ccccc32)cc1 | – | · | · | · | · | · | · | · | ·
CC[C@H](C)[C@H](N)C(=O)N[C@H]1CCC(=O)NCC(C(=O)N[C@@H](Cc2ccc(O)cc2)C(=O)N[C@@H](CCCNC(=N)N)C(=O)N[C@@H](CC(C)C)C(=O)N[C@@H](CCCNC(=N)N)C(=O)N[C@@H](Cc2ccc(O)cc2)C(N)=O)NC(=O)[C@@H]2CCCN2C(=O)[C@@H](NC(=O)[C@@H](N)[C@@H](C)CC)CCC(=O)NCC(C(=O)N[C@@H](Cc2ccc(O)cc2)C(=O)N[C@@H](CCCNC(=N)N)C(=O)N[C@@H](CC(C)C)C(=O)N[C@@H](CCCNC(=N)N)C(=O)N[C@@H](Cc2ccc(O)cc2)C(N)=O)NC(=O)[C@@H]2CCCN2C1=O (stereo not given in full) | · | · | · | · | · | – | · | · | ·
COc1ccc(NC(=O)NC(C(F)(F)F)C(F)(F)F)cc1 | – | – | – | – | 31.6µM | – | ? | – | ?
CC(=O)Nc1ccc2c(c1)/C(=C/c1ccc([N+](C)(C)C)cc1)c1ccccc1-2 | –[7.66 µM] | · | · | · | · | · | · | · | ·
FC(F)(F)c1ccccc1Cl | · | · | · | · | · | – | · | · | ·
COc1ccccc1/C=C/C(=O)Nc1cccnc1Cl | · | ? | – | – | – | · | · | · | ·
COc1cccc(/C=N/Nc2nccnc2Cl)c1O | 11.2µM | – | – | – | ? | ? | ? | 3.66µM | –
O=C(NCCO)c1ccc(-n2c(=O)c(=O)[nH]c3ccccc32)cc1 | – | · | · | · | · | · | · | · | ·
O=C1N(c2ccc(Cl)c(Cl)c2)CN(Cc2ccccc2)CN1n1cnnc1 | – | – | – | – | 12.6µM | – | 16.3µM | – | ?
C/C1=C2/[N-]C(C(CC(N)=O)[C@@]2(C)CCC(=O)NCC(C)OP(=O)([O-])O[C@H]2[C@@H](O)[C@@H](n3cnc4cc(C)c(C)cc43)O[C@@H]2CO)[C@]2(C)N=C(/C(C)=C3N=C(/C=C4N=C1C(CCC(N)=O)C\4(C)C)[C@@H](CCC(N)=O)[C@]\3(C)CC(N)=O)[C@@H](CCC(N)=O)[C@]2(C)CC(N)=O.CC(=O)O.[Co] (stereo not given in full) | · | · | · | · | · | · | 8.19µM | 2.59µM | ·

Screening results as filed in PubChem BioAssay.
